Hits are enriched below; roughly 2.8% of the tested compounds scored in any of these assays.
SMARCA2 activ: activators of SMARCA2 function; MG213 cells, MMTV-luciferase reporter, dexamethasone, overnight; activation, % at 9.1 µM; 370,000 compounds, 1% hits; in the data active means activation above about 7.8%;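 further: 0% = vehicle wells and 100% = reference activator wells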
MsrA inhibitor: inhibits bovine methionine sulfoxide reductase A; purified bovine MsrA, absorbance read-out; inhibition, % at 15.5 µM; 360,000 compounds, 0.75% hits; AID 651718;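 further: 0% = vehicle wells with enzyme and 100% = reference inhibitor wells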
proKLK7 act: activators of human kallikrein-7 zymogen; AID 652039; activation, % at 7 µM; 370,000 compounds, 0.9% hits; purified proKLK7, EDANS-DABCYL substrate fluorescence; 100% is mature enzyme control, 0% vehicle; P49862;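 active means activation above the mean of all tested compounds plus 3 SD, computed per campaign excluding outliers beyond control limits, cut at about 13% in these data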
Target sequence (P49862 whole entry, looked up): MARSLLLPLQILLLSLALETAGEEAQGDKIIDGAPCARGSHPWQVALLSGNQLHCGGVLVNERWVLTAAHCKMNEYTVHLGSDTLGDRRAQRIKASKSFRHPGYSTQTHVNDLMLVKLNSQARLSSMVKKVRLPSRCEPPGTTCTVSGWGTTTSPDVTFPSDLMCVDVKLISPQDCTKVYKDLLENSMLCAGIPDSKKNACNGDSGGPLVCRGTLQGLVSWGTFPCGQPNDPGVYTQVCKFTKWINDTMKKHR
MsrA act: activates bovine MsrA enzyme | activation, % at 10.6 µM | AID 602163 | 360,000 compounds, 0.3% hits | purified bovine MsrA, absorbance read-out; in the data active means activation above about 7.5%;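 further: 0% = vehicle and 100% = reference activator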
MsrA conf: bovine MsrA inhibition, confirmed; purified bovine MsrA, absorbance read-out; inhibition, % at 15.5 µM; AID 651822; shares compounds with MsrA inhibitor; 2,300 compounds, 41% hits;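 further: coupled to thioredoxin reductase with NADPH and selenocystamine and DMSO as substrate; 0% = vehicle only and 100% = full effect of reference inhibitor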
* hit, by the source's call; . = no result given. Unless noted, no stated cut-off is given here; in the data, active means inhibition above about 4.5%; inactive means the rest.

SMILES	SMARCA2 activ	MsrA inhibitor	proKLK7 act	MsrA act	MsrA conf
CCN(CC)C(=O)c1cccc(-c2csc(C(C)(O)c3ccc(F)c(F)c3)n2)c1 (configuration not stated)	.	.	.	-7.7	.
CCOC(=O)C(C)Sc1nnc(NC(=O)c2ccc3c(c2)OCO3)s1 (configuration not stated)	-4.5	5.1*	-0.2	-5.1	1.6
CCCN1CCS(=O)(=O)N(Cc2cn(Cc3ccccc3)nn2)C(C(=O)OC)C1 (configuration not stated)	3.9	.	0.2	.	.
Nc1nc(-c2ccccc2)cc(N2CCCCC2)n1	0.2	0.9	-0.7	-10.5	.
NS(=O)(=O)c1ccc(N=NN2CCCCC2)cc1	3.0	5.3*	0.0	-5.0	2.0
CC(C)(C)c1ccc(CC(=O)N2CCC2(C)C(=O)NCc2cccs2)cc1 (configuration not stated)	2.0	-0.9	0.5	-1.4	.
COc1ccc(C2CCC3(CCC(=O)N3CCO)CC2)cc1 (configuration not stated)	-4.3	.	-0.3	.	.
Cc1nonc1C(=O)N/N=C/c1ccc(O)cc1O	-1.7	5.1*	-0.2	-2.6	3.5
CSc1ccccc1CNC(=O)C1(C)CCCN1CC(C)C (configuration not stated)	-0.9	-0.8	0.9	0.6	.
N=c1occ(C(=O)c2cc(F)ccc2O)cc1C(=O)NC1CCCCC1	-2.6	4.9*	0.0	-2.1	0.1
Cc1ccsc1/C=N/n1c(C2CCCCC2)n[nH]c1=S	-3.3	10.8*	0.1	-4.1	6.1*
COc1ccccc1/C=C/C=N/NC(=O)c1cccs1	2.2	5.8*	-0.1	-3.6	6.7*
O=C(O)c1ccc(/C=C(\c2nc3ccccc3[nH]2)c2nc3ccccc3s2)cc1	6.1	5.4*	-0.5	-10.5	5.3*
C=CCNC(=O)N1CCN(Cc2nc3ccccc3c(=O)[nH]2)CC1	-2.3	.	0.3	.	.
Cc1csc(Nc2nc(N)c(C(=O)Nc3ccccc3)o2)n1	1.9	5.7*	0.1	-4.2	5.0*
Oc1ccc(/C=N/NC(=S)N/N=C/c2ccc(O)cc2)cc1	-0.2	6.4*	-3.5	4.1	7.2*
Cc1ccc(/C=N\Nc2cn[nH]c(=O)c2Cl)cc1	3.0	7.8*	-0.2	-5.7	6.6*
COCC(=O)N1[C@H](CO)[C@@H](c2ccc(-c3cccnc3)cc2)[C@H]1CN(C)S(=O)(=O)c1ccccc1[N+](=O)[O-]	1.1	.	-0.1	.	.
COc1ccccc1CNC(=O)CN(C)CC(=O)Nc1ccccc1Br	-2.5	0.1	0.9	3.2	.
Cc1ccc2c(c1)-c1c(cnn1CC(=O)NCCc1ccc(O)cc1)CO2	-2.8	.	-0.4	.	.
COc1ccc(/C=N/Nc2cn[nH]c(=O)c2Cl)cc1	1.6	5.4*	0.2	-7.6	5.9*
NC(CSS(=O)(=O)O)=NCCC12CC3CC(CC(O)(C3)C1)C2	-1.5	7.5*	-0.5	-7.1	4.1
c1ccc(CCn2nnnc2C(c2cccs2)N2CCOCC2)cc1 (configuration not stated)	-4.0	0.1	0.4	-8.1	.
Cc1ccc(/C=N/NC(=O)c2ccncc2)o1	1.2	5.7*	0.2	-1.6	4.6*
Cc1cccn2c(=O)c3cc(C(=O)NCCN4CCOCC4)c(=N)n(CCN4CCOCC4)c3nc12	-1.2	0.8	11.7	-10.1	.
SMILES	SMARCA2 activ	MsrA inhibitor	proKLK7 act	MsrA act	MsrA conf
O=c1[nH]ncc(N/N=C/c2ccccc2)c1Cl	1.0	7.2*	1.3	-16.1	6.8*
CCOc1ccc(CN(C)CC(=O)Nc2ccccc2C(=O)NC2CC2)cc1	0.4	-0.1	0.2	-3.5	.
CCCCn1c2ccc(F)cc2c2nnc(SCCN3CCOCC3)nc21	2.7	-1.1	-0.3	-0.2	.
COC(=O)[C@]1(C#N)CC(=O)N(CC(C)C)[C@@H]1c1ccccc1	-1.0	.	-1.0	.	.
O=C(O)c1ccccc1Nc1cc(Cl)c2nonc2c1[N+](=O)[O-]	-3.2	3.8	-0.2	-6.3	.
O=C(NCc1ccccc1F)C1CC(=O)N(Cc2ccco2)C1 (configuration not stated)	-0.1	-0.2	-0.7	-1.7	.
COc1cccc(Oc2nnnn2-c2ccccc2)c1	4.1	4.7*	-1.1	-3.1	1.2
COC(=O)c1ccccc1NC(=O)Nc1cc(C(C)(C)C)on1	4.9	-0.5	-5.3	-3.0	.
COc1ccc(CCNS(=O)(=O)c2ccc(S(=O)(=O)N3CCCC3)cc2)cc1OC	0.2	-0.4	1.0	-1.4	.
Cn1cnc([N+](=O)[O-])c1S(=O)(=O)Oc1cccc2ccccc12	-1.1	14.1*	0.0	-10.3	7.1*
Oc1ccc(/C=N/NC(=S)Nc2cccnc2)cc1	3.5	7.9*	-3.4	-2.2	6.2*
O=C(N/N=C/c1ccc(O)cc1O)c1ccncc1	-1.2	4.9*	-4.3	-1.2	3.7
COC(=O)[C@]12CCCCC=C1N(Cc1ccc(Cl)cc1Cl)C(=O)[C@H](CC(=O)NCc1cccc(C(F)(F)F)c1)C2	-5.2	-0.8	-0.5	-1.2	.

Screens deposited in PubChem by The Scripps Research Institute Molecular Screening Center.
